target: Torsin-1A (Homo sapiens) (UniProt O14656); assay: torsin A mutant lysate binding on microarrays – cell lysate, small-molecule microarray, COS7 lysate, 635/667 nm fluorescence, primary screen (AID 1150); conditions: COS7 hTOR1A mutant lysate, 635 nm fluorescence, higher = more signal;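 further: score pools 667 nm emission and signal to noise measuring lysate protein binding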
Sequence (O14656 whole entry, looked up): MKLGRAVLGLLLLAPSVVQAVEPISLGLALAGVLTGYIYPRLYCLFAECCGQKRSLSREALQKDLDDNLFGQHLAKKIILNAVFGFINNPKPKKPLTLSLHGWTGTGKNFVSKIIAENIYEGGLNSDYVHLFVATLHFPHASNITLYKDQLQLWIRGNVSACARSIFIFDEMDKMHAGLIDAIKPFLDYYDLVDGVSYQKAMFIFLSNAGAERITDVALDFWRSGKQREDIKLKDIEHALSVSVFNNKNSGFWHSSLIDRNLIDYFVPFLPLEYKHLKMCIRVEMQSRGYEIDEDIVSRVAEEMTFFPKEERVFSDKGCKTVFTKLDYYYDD

Row | SMILES | composite z-score
1 | CCOC(=O)C1=CC[C@@H](c2ccc(OC)cc2)N(S(=O)(=O)c2ccc(C)cc2)[C@H]1c1ccc(C)cc1 | 0.308
2 | CCOC(=O)C[C@H]1[C@H](OC(=O)Cc2ccc3c(c2)OCO3)[C@@H](NC(=O)c2ccc3ccccc3n2)c2cc(OCCCO)ccc2N1C(=O)Cc1ccc(OC)cc1 | 0.744
3 | CC(C)(C)N1CC=CC23O[C@@H]4C=CCOC(=O)[C@@H]4[C@H]2C(=O)N(CCO)[C@@H]3C1=O (stereo partly drawn) | -1.07
4 | CCOC(=O)C1=CC[C@@H](c2ccc(OC)cc2)N(S(=O)(=O)c2ccc(C)cc2)[C@H]1CC | 0.714
5 | COc1ccc(NN2C(C(O)c3ccc(I)cc3)C=CC3C(=O)N(C4CCCCC4)C(=O)C32)cc1 (stereo not drawn) | 0.51
6 | C=CCOC(=O)[C@H]1[C@@H]2C(=O)O[C@@H](c3ccccc3)[C@@H](c3ccccc3)N2[C@@H](c2ccc(OCCOC(=O)[C@@H]3C[C@@H]4C(=O)N[C@@H](CCCC[N+](C)(C)C)C(=O)N4[C@@H]3c3ccc(O)cc3)cc2)[C@]12C(=O)Nc1ccc(I)cc12 | 1.57
7 | Cc1ccc(S[C@]2(C(=O)NCc3ccccc3)CC(=O)N(Cc3ccccc3C(F)(F)F)[C@@H]2c2ccc(CO)cc2)cc1 | -0.687
8 | CC(C)=CCCC(C)=CC(O)C1C=CC2C(=O)NC(=O)C2N1Nc1ccccn1 (stereo not drawn) | 1.53
9 | O=C1O[C@H](c2ccccc2)[C@H](c2ccccc2)N2[C@H]1[C@@H](C(=O)O)[C@]1(C(=O)Nc3ccc(C#CCCO)cc31)[C@H]2c1ccc(OCCO)cc1 | 1.08
10 | C=CCN1C(=O)[C@@]2(O[C@@H](CCn3cc([C@H](O)c4ccccc4)nn3)[C@H]([Si](C)(C)c3ccc(OC)cc3)[C@H]2C)c2cc(N3C(=O)c4cccc5cccc3c45)ccc21 | -0.462
11 | NC(=O)NCC#Cc1ccc2c(c1)[C@]1(C(=O)N2)[C@H](c2ccc(OCCO)cc2)N2[C@H](c3ccccc3)[C@H](c3ccccc3)OC(=O)[C@H]2[C@@H]1C(=O)O | 0.141
12 | CO[C@H]1O[C@H](CO)[C@@H](OC(=O)Nc2ccc3c(c2)OCO3)[C@H](OC(=O)Nc2ccccc2-c2ccccc2)[C@H]1OC(=O)Nc1ccccc1-c1ccccc1 | 1.55
13 | CC1CC/C=C\[C@H]2OC34C=CCN(c5ccc6ccccc6c5)C(=O)[C@H]3N(C(C)CO)C(=O)[C@@H]4C2C(=O)O1 (stereo partly drawn) | -1.15
14 | COC(=O)[C@@]1(Cc2ccc(OC)cc2)[C@H]2c3cc(C(=O)N4CCCC4)n(Cc4ccc(C(F)(F)F)nc4)c3C[C@H]2CN1C(=O)c1ccccc1 | 0.52
15 | Cc1ccc(C(C)CC(O)C2C=CC3C(=O)N(C)C(=O)C3N2Nc2ccccc2)o1 (stereo not drawn) | -0.139
16 | C=CC[C@@]1(C(=O)N(C)C)N=C(c2ccc(OCCCO)cc2)O[C@@H]1c1ccccc1CN=[N+]=[N-] | 1.17
17 | COC(=O)[C@@]1(Cc2ccccc2)[C@H]2c3cc(C(=O)N4CCCC4)n(Cc4ccc(OC)c(OC)c4)c3C[C@H]2CN1C(=O)c1ccccc1 | 1.18
18 | N#Cc1ccc(NN2C(C(O)C3CC=CCC3)C=CC3C(=O)N(c4ccccc4)C(=O)C32)cc1 (stereo not drawn) | 0.202
19 | C=C(C)[C@@H]1CC=C(C(O)C2C=CC3C(=O)N(c4ccccc4)C(=O)C3N2Nc2ccc([N+](=O)[O-])cc2)CC1 (stereo partly drawn) | 0.685
20 | COc1ccc([Si](C)(C)[C@H]2[C@H](CCO)O[C@@]3(C(=O)N(Cc4cccc(N(C=O)c5ccccc5)c4)c4ccccc43)[C@@H]2C)cc1 | 1.01
21 | CCCCC(O)C1C=CC2C(=O)N(c3ccccc3)C(=O)C2N1Nc1ccc([N+](=O)[O-])cc1 (stereo not drawn) | 0.482
22 | COc1ccc([Si](C)(C)[C@@H]2[C@@H](CC(=O)N3CCC[C@H]3CO)O[C@]3(C(=O)N(Cc4ccc(N5CCOC5=O)cc4)c4ccccc43)[C@H]2C)cc1 | 0.557
23 | CC(C)NC(=O)[C@@H]1c2ccccc2C(=O)N(Cc2ccccc2C(F)(F)F)[C@H]1c1ccc(CO)cc1 | 0.0029
24 | CCCCCC1=C2CNC(Cc3ccccc3)(C(=O)OC)C=C2C(C)C1=O (stereo not drawn) | 0.154
25 | CN(C)c1ccc(C(O)C2C=CC3C(=O)N(Cc4ccccc4)C(=O)C3N2n2cnnc2)cc1 (stereo not drawn) | -0.243
26 | O=C(NCC(O)CO)[C@@]1(CCS(=O)(=O)c2ccccc2)N=C(c2ccc(OCCCO)cc2)O[C@H]1c1ccccc1 (stereo partly drawn) | 1.23
27 | COCCCNC(=O)[C@@H]1c2ccccc2C(=O)N(Cc2ccc(OC(F)(F)F)cc2)[C@H]1c1ccc(CO)cc1 | 0.281
28 | Cc1ccc(F)cc1S(=O)(=O)N[C@H]1CCN(Cc2ccc(OC(C)C)cc2)C1 | -0.0115

Source: PubChem BioAssay
